Bioassay records (PubChem BioAssay)
mTORC1 inh: inhibitors of mTORC1 signaling in Tsc2-/- p53-/- MEF cells | AID 493208 | actives 0.78% (n = 44,000) | Tsc2-/- p53-/- MEF, phospho-rpS6 immunofluorescence/PI, 24 h | Potency, µM (titrated, usually from 38.3 µM), inactives show top-dose activity change, negative = inhibition, hits mostly inhibitors;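 also: potency is read from the fitted curve at half-maximal effect; plate controls were DMSO for no effect and rapamycin for full effect; nearly all actives have a fitted effect of over 50% in size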
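Cell-based qHTS: Tsc2-/- p53-/- MEF, 24 h cpd, 37 °C; fix/perm, anti-phospho-S6 Alexa-488 + PI; Acumen 488 nm scan; pS6/PI ratio, % positive cells; rapamycin 7.5 nM = inhibition ref; PI count = viability.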
p53null 32C kill: kills p53 null cells at the permissive temperature; AID 903; actives 0.62% (n = 55,000); H1299-neo p53 null cells, ATP luminescence, 24 h, 32C; Potency, µM (top dose mostly 46.1 µM), for inactives: at the top dose activity change, negative = cytotoxicity, usual class: cytotoxic;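 also: potency is read from the fitted curve at half-maximal effect; 0% = DMSO only and -100% = full killing by 100 µM tamoxifen; nearly all actives have a fitted effect of over 55% in size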
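Cells lacking p53 (H1299-neo) are plated at 600 per well and allowed to settle overnight at 37C. Test compounds (up to 46 uM) are added and held 24 hours at 32C, then ATP is quantified by luminescence.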
p53null 39C kill: p53 null cell cytotoxicity, nonpermissive temperature. H1299 p53-null (neo) cells, 39C, ATPlite viability, 24 h. Potency, µM (series often up to 46.1 µM), without a hit: at the top dose activity, negative = cell killing, usual class: cytotoxic. actives 0.97% (n = 55,000). AID 904;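 also: potency is read from the fitted curve at half-maximal effect; 0% = DMSO only and -100% = full killing by 100 µM tamoxifen; nearly all actives have a fitted effect of over 50% in size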
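Concentration-response (up to 46 uM) was run for 24 h at the nonpermissive 39C on H1299-p53A138V or H1299-neo cells. ATP content was measured with ATPlite luminescence. AC50 values were Hill-modeled after normalizing between DMSO and 100 uM tamoxifen killing.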
PMP22 txn prim: PMP22 gene transcription modulation; Potency, µM (titrated, usually from 57.5 µM), for inactives: at the highest dose activity change, negative = inhibition, hits mostly inhibitors; AID 1508649; S16 Pmp22-F2sN Schwann cells, FLuc/NLuc coincidence luminescence, 24 h; actives 2% (n = 43,000); active = clear falling dose curves in both reporters; inconclusive = both reporters move, but less clearly or upward; inactive = either reporter flat; the % is the NLuc reporter signal; also: potency is read from the fitted curve at half-maximal effect; % is scaled to controls: 0 for no effect and ±100 for the full control effect
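qHTS, 1536-well. Cells seeded, compounds added by pin tool, 24 h 37C. Nano-Glo reagent 1 (lysis/FLuc), 10 min RT, read; Stop&Glo, 10 min RT, read NLuc.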
S16 viability: toxic to S16 Pmp22-F2sN Schwann cells; S16 Pmp22-F2sN Schwann cells viability, CellTiter-Glo, 24 h; Potency, µM (top dose mostly 57.5 µM), without a hit: top-dose activity change, negative = cytotoxicity, usual class: cytotoxic; actives 0.48% (n = 43,000); AID 1508642; also: potency is read from the fitted curve at half-maximal effect; % is scaled to controls: 0 for no effect and ±100 for the full control effect; nearly all actives have a fitted effect of over 65% in size
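Seed 500-1,000 S16 Pmp22-F2sN cells per well in phenol-red-free DMEM with 10% heat-inactivated FBS; pin-add 23 nL compound; incubate 24 h at 37C; add CellTiter-Glo, wait 15 min protected from light; read luminescence.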
NLuc sat counter: counter-screen for PMP22 expression modulators: NanoLuc inhibition, saturating substrate; AID 1508638; Potency, µM (series often up to 57.5 µM), for the others: at the highest dose activity change, negative = inhibition, usual class: inhibitors; shares compounds with PMP22 txn prim; Secreted NLuc enzyme (filtered S16 cell medium), Nano-Glo luminescence; actives 4% (n = 690); also: potency is read from the fitted curve at half-maximal effect; % is scaled to controls: 0 for no effect and ±100 for the full control effect
NLuc Km counter: counter-screen for PMP22 expression modulators: NanoLuc inhibition at Km. Potency, µM (highest dose often 57.5 µM), without a hit: at the top dose activity change, negative = inhibition, hits mostly inhibitors. shares compounds with PMP22 txn prim. secreted NLuc enzyme, coelenterazine luminescence, Km conditions. actives 5% (n = 690); also: potency is read from the fitted curve at half-maximal effect; % is scaled to controls: 0 for no effect and ±100 for the full control effect
FLuc ctr PMP22: inhibits firefly luciferase, PMP22 counter-screen. purified P. pyralis FLuc, luminescence, 10 min. 690 tested, under 10 active. Potency, µM (highest dose often 57.5 µM), for the others: at the highest dose activity, negative = inhibition, most hits filed as inhibitors. AID 1508640. shares compounds with PMP22 txn prim; also: % of control where 0% means no effect
Target sequence (P08659 whole entry, looked up): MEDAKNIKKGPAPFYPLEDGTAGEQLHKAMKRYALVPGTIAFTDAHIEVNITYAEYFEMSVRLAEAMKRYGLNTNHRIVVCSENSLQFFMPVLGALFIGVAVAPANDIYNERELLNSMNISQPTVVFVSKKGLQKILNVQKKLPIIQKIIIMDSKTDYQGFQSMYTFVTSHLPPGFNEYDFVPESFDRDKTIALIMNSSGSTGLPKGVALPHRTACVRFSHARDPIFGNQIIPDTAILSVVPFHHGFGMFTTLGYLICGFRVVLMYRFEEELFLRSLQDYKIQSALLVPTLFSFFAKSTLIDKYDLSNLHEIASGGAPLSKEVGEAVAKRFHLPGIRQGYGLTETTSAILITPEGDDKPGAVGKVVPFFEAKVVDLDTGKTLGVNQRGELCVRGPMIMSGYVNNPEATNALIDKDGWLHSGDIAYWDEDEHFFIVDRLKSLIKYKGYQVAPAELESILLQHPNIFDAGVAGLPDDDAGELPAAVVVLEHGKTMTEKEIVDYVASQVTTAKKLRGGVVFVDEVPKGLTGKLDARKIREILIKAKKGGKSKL
S16 F2sN tox cnf: confirmation of cytotoxicity in S16 Pmp22-F2sN Schwann cells (luciferase reporters placed in the Pmp22 gene); shares compounds with PMP22 txn prim; S16 Schwann cells viability, CellTiter-Glo ATP luminescence, 24 h; Potency, µM (series often up to 57.5 µM), inactives show top-dose activity change, negative = viability loss, actives largely listed as cytotoxic; actives 7% (n = 690); AID 1508641; also: potency is read from the fitted curve at half-maximal effect; % is scaled to controls: 0 for no effect and ±100 for the full control effect
PMP22 txn cnf: confirmation of modulators of PMP22 gene transcription in S16 cells. S16 Schwann cells Pmp22-F2sN, dual luciferase, 24 h. Potency, µM (highest dose often 57.5 µM), for the others: at the highest dose activity change, negative = inhibition, usual class: inhibitors. actives 22% (n = 690). shares compounds with PMP22 txn prim; active = clear falling dose curves in both reporters; inconclusive = both reporters move, but less clearly or upward; inactive = either reporter flat; the % is the FLuc reporter signal; also: potency is read from the fitted curve at half-maximal effect
PMP22 HiBiT cnf: confirmation of modulators of rat PMP22 protein expression. shares compounds with PMP22 txn prim. S16 Schwann cells Pmp22-HiBiT, luminescence, 48 h. Potency, µM (highest dose often 27.9 µM), for inactives: at the top dose activity change, negative = inhibition, hits mostly inhibitors. 95 tested, under 10 active
Target sequence (P25094 whole entry, looked up): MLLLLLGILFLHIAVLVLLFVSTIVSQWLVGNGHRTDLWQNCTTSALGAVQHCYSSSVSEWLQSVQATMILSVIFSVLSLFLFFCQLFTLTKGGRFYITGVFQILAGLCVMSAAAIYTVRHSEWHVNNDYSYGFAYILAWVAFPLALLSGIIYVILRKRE
Active calls of the source: *; ? = inconclusive; · = no result given. Shown are actives, neighbours in structure and some others; about 3.2% of the full set was active somewhere. Unless noted, calls follow the shape of the dose curve; as a rule, active = well fitted curve in the direction sought with a large enough effect; inconclusive = small, poorly fitted or top-dose-only effect, or another doubt; inactive = no such curve, though single readings can be large; an effect the other way counts as inactive or inconclusive.

SMILES	mTORC1 inh	p53null 32C kill	p53null 39C kill	PMP22 txn prim	S16 viability	NLuc sat counter	NLuc Km counter	FLuc ctr PMP22	S16 F2sN tox cnf	PMP22 txn cnf	others
CC(=O)N1c2ccc(S(=O)(=O)NCC3CCC(C(=O)Nc4ccc(C)c(C)c4)CC3)cc2CC1C (stereo not given)	-21.0%	5.3%	-18.0%	?	-24.6%	·	·	·	·	·
Cc1ccc(OCC(=O)Nc2ccc3nc(SCC(=O)N4CCc5ccccc54)sc3c2)cc1	-0.2%	-3.3%	-10.6%	2.38µM*	0.3%	-2.9%	-1.6%	-8.0%	-11.3%	7.27µM*	PMP22 HiBiT cnf=?
CCOc1ccc(OCC)c(NC(=O)CN(C)S(=O)(=O)c2ccc3c(c2)CCCC(=O)N3)c1	6.8%	3.8%	-21.8%	20µM*	-3.7%	-3.9%	-1.6%	0.3%	3.5%	-22.7%
CCN1C(=O)c2ccccc2S(=O)c2ccc(C(=O)N3CCN(c4cccc(C)c4)C(C)C3)cc21 (stereo not given)	1.9%	-7.2%	-1.3%	?	?	·	·	·	·	·
COc1cc(-c2nc3ncccn3c2Nc2ccc(C)cc2C)ccc1O	14.7µM*	16.5%	-16.3%	5.1%	?	·	·	·	·	·
Cc1ccc2nc(-c3ccc(NC(=O)c4ccc(S(C)(=O)=O)cc4)cc3)sc2c1	1.4%	-1.2%	-11.1%	-11.2%	5.9%	·	·	·	·	·
Cc1ccc(-n2ncc3c(N4CCCCC4)ncnc32)cc1	11.8%	1.58µM*	6.31µM*	2.7%	5.4%	·	·	·	·	·
COc1ccc(NC(=O)CCc2nc3cccnc3n2Cc2cccs2)c(OC)c1	-1.2%	-5.2%	22.5%	-2.4%	7.1%	·	·	·	·	·
COC(=O)c1c(NC(=O)CCCOc2cccc(C)c2)sc2c1C(C(=O)OC)CC2 (stereo not given)	-3.1%	5.6%	9.7%	-13.3%	1.3%	·	·	·	·	·
CCOCCCNC(=O)c1ccc(-n2c(-c3ccccc3)cc3c2CCCC3)cc1	-13.1%	24.0%	24.7%	?	?	·	·	·	·	·
COc1ccc(NC(=O)CCNS(=O)(=O)c2ccc3c(c2)CCN3C(=O)C2CC2)cc1Cl	-23.6%	6.4%	7.6%	14.1µM*	-24.8%	?	?	-4.9%	-6.6%	-38.4%
CCn1ccc2c(OCC(=O)Nc3ccccc3C(F)(F)F)cccc2c1=O	-6.0%	4.5%	29.6%	18.9µM*	?	?	?	-7.3%	2.2%	?
Cc1ccc(NS(=O)(=O)c2cc(Br)cc3c2N(C(=O)C2CC2)CC3)cc1C	-12.5%	19.8%	-8.1%	8.91µM*	?	?	-7.4%	-0.6%	?	?
Cc1ccc(-n2c3c(cc(C(=O)Nc4ccccc4C(N)=O)c2=O)C(=O)CC(C)(C)C3)cc1	1.6%	1.7%	-5.6%	3.4µM*	0.0%	?	-4.1%	5.0%	-13.8%	-31.9%
O=C(Nc1nc2nc(-c3ccccc3)cc(=O)n2[nH]1)c1ccc(F)cc1	5.7%	-5.8%	-12.6%	-1.1%	-4.2%	·	·	·	·	·
Cc1ccc(C(=O)Nc2ccc3nc(SCC(=O)N4CCc5ccccc54)sc3c2)cc1	-6.3%	-14.4%	-10.8%	-41.7%	4.9%	·	·	·	·	·
CCc1ccccc1NC(=O)Cn1c(=O)c2cccn2c2ccc(F)cc21	-8.1%	5.0%	-4.5%	-4.3%	5.7%	·	·	·	·	·
COc1ccc(N2CCN(C(=O)c3ccc4c(c3)N(Cc3ccc(F)cc3)C(=O)c3ccccc3S4=O)CC2)cc1 (stereo not given)	-8.0%	1.3%	?	?	15.1%	0.153µM*	0.122µM*	1.1%	-1.6%	-17.3%
N=C1S/C(=C\c2ccc(-c3cccc(Cl)c3)o2)C(=O)N1c1nccs1	·	-9.9%	·	·	·	·	·	·	·	·
COCCCNC(=O)CCn1c(=O)c2ccccc2n(CC(=O)Nc2cc(Cl)ccc2OC)c1=O	-18.9%	2.4%	13.4%	-3.5%	9.6%	·	·	·	·	·
O=c1[nH]c(CN2CCN(Cc3ccc4c(c3)OCO4)CC2)nc2ccccc12	·	0.0%	10.0%	·	·	·	·	·	·	·
Cc1cccc(CNC(=O)c2cnc3sc(N4CCCCCC4)nn3c2=O)c1	-2.8%	-14.0%	26.0%	?	3.6%	-1.4%	4.4%	2.6%	23.3%	-5.4%
Cc1cccc(NC(=O)Cn2c(=O)c3cccn3c3ccccc32)c1C	?	-11.8%	86.3%	?	-2.1%	-2.4%	3.0%	2.0%	14.6%	-26.0%
Cc1ccccc1NC(=O)CSc1nnc(-c2cccs2)o1	-1.1%	-3.3%	-11.7%	21.9%	13.3%	·	·	·	·	·
Cc1ccc(CN(Cc2ccco2)C(=O)COc2ccc(C)c(C)c2)cc1	-12.2%	5.0%	0.2%	-88.5%	-8.4%	·	·	·	·	·
COc1ccc(Br)c2c1-c1nc(NC(=O)c3cccc(C)c3)sc1C2	-3.3%	4.1%	-14.9%	11.3µM*	-3.5%	?	-19.3%	-13.4%	3.2%	?	PMP22 HiBiT cnf=32.8%
CCn1c(CN2CCCCC2)nc2cc(NC(=O)c3ccccc3[N+](=O)[O-])ccc21	-9.8%	13.8%	-18.0%	?	-7.3%	·	·	·	·	·
Cc1cccc(OCC(=O)Nc2ccc3nc(SCc4ccccc4)sc3c2)c1	-4.2%	1.4%	?	16µM*	27.9%	3.3%	4.4%	1.0%	-0.8%	?
